# Source: PubChem BioAssay (NCATS)
# Records with an inconclusive call do not appear. Where a call stands in place of a potency, no number is given. A number with no mark means an inactive call. Activity calls are given as the source filed them. Calls come from the whole dose curve; as a rule, active = well fitted inhibition curve with a large enough effect; inconclusive = small, poorly fitted or top-dose-only effect; inactive = no such curve, though single readings can be large or run the other way.
# Experiment: Counterscreen qHTS for small molecule stabilizers of the endoplasmic reticulum resident proteome: GLuc-NoTag assay (AID 1508627)
# Settings: Gaussia luciferase NoTag secretion counterscreen, luminescence, thapsigargin 100 nM for final 4 h; series mostly up to 76.4 µM
# Excerpt: Assay Provider: Brandon K. Harvey Ph.D.
# National Institute on Drug Abuse, National Institutes of Health, Baltimore, MD
# Endoplasmic reticulum (ER) dysregulation is associated with human pathologies including neurodegenerative, cardiovascular, muscular, and diabetic conditions. Maintenance of ER calcium is critical for functions of the ER and its depletion can lead to loss of ER resident proteins, in a process termed exodosis. Therapeutic compounds capable of attenuating the redistribution of ER proteins under pathological conditions may slow or stop disease progression. To identify such compounds, we performed a quantitative high-throughput screen (qHTS) using the SERCaMP assay, which monitors secretion of ER resident proteins triggered by calcium depletion.
# SERCaMP was initially developed as a reporter of ER calcium homeostasis using a Gaussia luciferase with a modified signal peptide and carboxy-terminus (GLuc-SERCaMP), modifications that confer secretion of the reporter in response to ER calcium depletion (Henderson et al., 2014). The assay was used to screen 9,501 compounds, including a collection of drugs approved by the FDA (US), EMA (EU), NHI (Japan), and HC (Canada) regulatory agencies (Huang et al., 2011). Since the SERCaMP reporter reflects the exodosis phenomenon (Trychta et al., 2018a), compounds identified in the screen have the potential to prevent exodosis by different mechanisms such as stabilizing ER calcium or augmenting ERS retrieval.
# 1. Henderson, M.J., Wires, E.S., Trychta, K.A., Richie, C.T., and Harvey, B.K. (2014). SERCaMP: a carboxy-terminal protein modification that enables monitoring of ER calcium homeostasis. Mol Biol Cell 25, 2828-2839.
# 2. Huang, R., Southall, N., Wang, Y., Yasgar, A., Shinn, P., Jadhav, A., Nguyen, D.T., and Austin, C.P. (2011). The NCGC pharmaceutical collection: a comprehensive resource of clinically approved drugs enabling repurposing and chemical genomics. Sci Transl Med 3, 80ps16.
# 3. Trychta, K.A., Back, S., Henderson, M.J., and Harvey, B.K. (2018a). KDEL Receptors Are Differentially Regulated to Maintain the ER Proteome under Calcium Deficiency. Cell Rep 25, 1829-1840 e1826.
# SEQUENCE No. (1, 2, 3, etc.); […] (e.g., Cells, Incubation, Reagent, etc.); VALUE and DESCRIPTION.
# 1; Reagent; 5 uL; 1000 SH-SY5Y cells per wells
# 3; Compound; 23 nL; Control inhibitor / compound library
# 5; Reagent; 100 nM; Thapsigargin
# 7; Reagent; 1 uL; 0.5x coelenterazine
# 8; Detection; Luminescence; ViewLux imaging system
# NOTES (numbers refer to sequence above)
# 1; SH-SY5Y human neuroblastoma cells stably expressing the constitutively secreted GLuc (SH-SY5Y-GLuc-NoTag) cells were seeded in 1,536 well white tissue culture treated plates (Corning, Cat# 7464) in DMEM-high glucose-sodium pyruvate (ThermoFisher Scientific, Cat #10569) supplemented with 10% bovine growth serum (Hyclone), 10 U/ml penicillin (Gibco), 10 ug/ml streptomycin (Gibco), and 20 mM HEPES.
# 2; Assay plates were incubated for 5 hour at 37C in a humidified incubator containing 5% CO2.
# 4; Cells were then incubated for 19 hours at 37C, 5% CO2.
# 5; Thapsigargin was added at 100 nM to deplete ER calcium stores.
# 6; Cells were incubated for 4 hour (37 °C, 5% CO2)
# 7; Gaussia luciferase in the medium was measured by adding 1 ul of 0.5x coelenterazine (final concentration 0.07x) prepared in Gaussia Luciferase Glow Assay Buffer (Pierce), without addition of the Cell Lysis Buffer Reagent.
# 8; Luminescence was measured using a ViewLux CCD imaging system (Perkin Elmer) equipped with clear filters. […] The same controls were also used for the calculation of the Z' factor, a measure of assay quality control, as previously described (Zhang et al., 1999). For the initial validation of activity in the SERCaMP assays, hits from the primary screen were assayed again at 11-concentrations (1.3 nM - 76.6 uM). SH-SY5Y-GLuc-SERCaMP cells were assayed for ER Ca2+ depletion as outlined above.
# 1. Zhang, J.H., Chung, T.D., and Oldenburg, K.R. (1999). […]
# Potency is the fitted concentration of half-maximal effect.
Compound,Potency,"activity change, negative = inhibition"
CC(C)[C@@]1(NC(=O)[C@@H]2C[C@H]3c4cccc5[nH]cc(c45)C[C@@H]3N(C)C2)O[C@@]2(O)[C@H]3CCCN3C(=O)[C@H](Cc3ccccc3)N2C1=O,inactive,
CCC(Sc1ccccc1)C(=O)OC1CC2CCC(C1)N2C (stereo not given),inactive,
CN1C2CCC1CC(OC(=O)C1CCC(C(=O)OC3CC4CCC(C3)N4C)(c3ccccc3)c3ccccc31)C2 (stereo not given),inactive,
Fc1ccc(C(OCCN2CCN(C/C=C\c3ccccc3)CC2)c2ccc(F)cc2)cc1,39.8 µM (active),
CN1CC[C@@]2(c3cccc(O)c3)Cc3nc4ccccc4cc3C[C@H]2C1,inactive,
CN1[C@@H]2CC[C@H]1CC(OC(c1ccc(F)cc1)c1ccc(F)cc1)C2 (stereo not given in full),44.7 µM (active),
CCCCCCC[n+]1ccc(-c2cc[n+](CCCCCCC)cc2)cc1,inactive,
CC(C)(O)C1O[C@H]2CC[C@@]3(C)[C@@](O)(CC[C@H]4Cc5c([nH]c6ccccc56)[C@@]43C)C2=CC1=O (stereo not given in full),inactive,
CC(C)[C@]1(O)[C@@H](OC(=O)c2ccc[nH]2)[C@@]2(O)[C@@]3(C)C[C@]4(O)O[C@@]5([C@H](O)[C@@H](C)CC[C@]35O)[C@@]2(O)C41C,inactive,
NC(N)=NCCCCCCCCCCN=C(N)N,inactive,
Oc1ccc2c3c1O[C@H]1c4[nH]c5ccccc5c4C[C@]4(O)[C@H](C2)N(CC2CC2)CC[C@@]314,inactive,
CCN(CC)CCO[C@H]1CC[C@@]2(C)C(=CC[C@@H]3[C@H]2CC[C@]2(C)C(=O)CC[C@H]32)C1,25.1 µM (active),
CC[C@H](Oc1ccc(Cl)cc1)C(=O)OC1C[C@H]2CC[C@@H](C1)N2C (stereo not given in full),inactive,
CN1CC[C@@]23CCCCC2C1Cc1ccc(O)cc13 (stereo not given in full),inactive,
COc1ccc2[nH]cc(C3=CCNCC3)c2c1,6.31 µM (active),
C[C@H](N)Cc1c[nH]c2ccc(OCc3cccs3)cc12,inactive,
C[C@@H](C(=O)OC1C[C@H]2CC[C@@H](C1)N2C)c1ccc(Br)cc1 (stereo not given in full),inactive,
Cl.Cl.Cl.Cl.Cl.Cl.N.N.N.N.NNNNN.NNNNN.O.O.[Ru].[Ru].[Ru],12.6 µM (active),

Compound,Potency,"activity change, negative = inhibition"
OC12C3C4CC5C6C4C1C6C(C53)N2CCc1cccc(F)c1 (stereo not given),inactive,
c1ccc2sc(C3(N4CCCC4)CCCCC3)cc2c1,inactive,
CN1C(=O)COc2c(C(=O)N[C@@H]3CN4CCC3CC4)cc(Cl)cc21,inactive,
CCCOc1ccc2[nH]cc(C3=CCNCC3)c2n1,inactive,
CN1CC[C@@H]2CN3CCc4cccc(c43)[C@@H]2C1,inactive,
CC(C)C[C@H](NC(=O)[C@H](Cc1ccccc1)NC(=O)CNC(=O)[C@H](C)NC(=O)[C@@H](N)Cc1ccc(O)cc1)C(=O)O,,12% [at 9.46 µM]
CC(=O)C1=C(O)[C@@H]2[C@@H]3c4c[nH]c5cccc(c45)C[C@@H]3C(C)(C)N2C1=O,inactive,
CN1CC[C@@H]2CN3CCc4cccc(c43)[C@H]2C1,inactive,
CN1C2CCC1CC(OC(c1ccc(F)cc1)c1ccc(F)cc1)C2 (stereo not given),22.4 µM (active),
CC(C)=CCCN1CCC(NC(=O)C(O)(c2ccccc2)C2CCCC2)CC1 (stereo not given),inactive,
O[C@@H]1[C@H](O)[C@H]2[C@@H](O)CCN2C[C@@H]1O,inactive,
C[C@H]1CCC/C=C/C2C[C@H](O)C[C@H]2[C@H](O)/C=C/C(=O)O1 (stereo not given in full),inactive,
CC(C)(O)C1OC2CCC3(C)C(O)(CCC4Cc5c([nH]c6ccccc56)C43C)C2=CC1=O (stereo not given),inactive,
Fc1ccc(C(OCCN2CCN(C/C=C/c3ccccc3)CC2)c2ccc(F)cc2)cc1,44.7 µM (active),
C[C@H]1C[C@H](C)C(=O)[C@@H]([C@H](O)CC2CC(=O)NC(=O)C2)C1,1.58 µM (active),
Cn1c2c(c3ccccc31)CCNCC2,inactive,
OC[C@@H]1[C@@H](O)[C@H](O)[C@H]2[C@@H](O)CCN21,inactive,
